Screening data deposited in PubChem by The Scripps Research Institute Molecular Screening Center.
A selection: hits, their analogues and other compounds. The true share with any hit is near 4.8%.
SMARCA2 act = activators of SMARCA2 function; MG213 cells, MMTV-luciferase reporter, dexamethasone, overnight; activation, % at 9.1 µM; hit rate 1% among 370,000; AID 652017; in the data active = activation above about 7.8%
hgDAF-12 ag = agonists of H. glycines DAF-12 nuclear receptor | hit rate 1.8% among 370,000 | activation, % at 6.8 µM | AID 687014 | HEK293 GAL4-hgDAF12 UAS-luciferase reporter, agonist luminescence; normalized to butyrate control;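 active = activation above a cutoff set at the mean of all screened compounds plus 3 SD, cut at about 10% in these data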
DAX1 inh-1 = inhibits human nuclear receptor DAX1; P51843; HEK293 Gal4-DAX1 luciferase reporter, luminescence; inhibition, % at 6.75 µM; hit rate 0.99% among 340,000;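 active = inhibition above the mean over all tested compounds plus 3 SD, cut at about 4.2% in these data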;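 also: inhibition shows as a rise in luminescence from relieved DAX1 repression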
Target sequence (P51843 207-470 limits assumed): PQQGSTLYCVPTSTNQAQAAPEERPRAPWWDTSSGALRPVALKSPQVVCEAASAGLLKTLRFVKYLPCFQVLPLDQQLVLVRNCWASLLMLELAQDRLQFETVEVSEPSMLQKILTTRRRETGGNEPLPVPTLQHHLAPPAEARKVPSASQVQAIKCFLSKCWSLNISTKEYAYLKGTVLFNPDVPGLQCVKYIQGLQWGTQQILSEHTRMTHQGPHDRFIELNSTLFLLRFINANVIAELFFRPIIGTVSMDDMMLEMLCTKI
ssDAF12 agonist = activators of S. stercoralis DAF-12 nuclear receptor | AID 652126 | hit rate 1% among 370,000 | activation, % at 6.8 µM | HEK293 ssDAF-12/GRIP1 lit1-tk-luc reporter, luminescence; % of 3 µM dafachronic acid response;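 active = activation above the mean over all tested compounds plus 3 SD, cut at about 0.9% in these data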
DAX1 inh-2 = inhibitors of DAX1 repression of SF-1 activated StAR promoter. inhibition, % at 6.8 µM. hit rate 1.1% among 370,000. AID 652010. HEK293T StAR-luciferase reporter, SF-1/DAX-1 repression relief;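 active = inhibition above the mean over all tested compounds plus 3 SD, cut at about 3.6% in these data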;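 also: higher inhibition means more luminescence from relief of DAX-1 repression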
hcDAF-12 act = activates DAF-12 receptor from parasite H. contortus | HEK293 hcDAF-12 lit1-tk-luc reporter, luminescence; 0% DMSO, 100% Δ7-dafachronic acid | activation, % at 6.8 µM | hit rate 1.4% among 370,000;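 active = activation above the mean of all tested compounds plus 3 SD, cut at about 5.5% in these data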
SMARCA2 act conf = confirmation of SMARCA2 (BRM) function activators. shares compounds with SMARCA2 act. MG213 cells, MMTV-luciferase with dexamethasone, luminescence, overnight; MG213 cells expressing E1A, Rb sequestered; DMSO wells 0%, reference activator 100%. activation, % at 9.1 µM. hit rate 30% among 3,500;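 active = activation above its plate's cutoff, the mean activation of tested wells plus 3 SD, cut at about 7.9% in these data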
VP16 Luc act = GAL4-VP16 reporter activation counter-screen. shares compounds with SMARCA2 act. HEK293 GAL4-VP16 pG5luc reporter, luciferase luminescence; scaled: DMSO wells 0%, SAHA wells 100%. activation, % at 9.1 µM. hit rate 41% among 3,500;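 active = activation above the solvent-only control well mean plus 3 SD, averaged across control plates, cut at about 5.2% in these data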
LXR ag = counter-screen for hcDAF-12 agonists: agonists of human LXR-beta. activation, % at 6.8 µM. 3,400 tested, under 10 active. shares compounds with hcDAF-12 act. HEK293 Gal4-LXR tk-luc reporter, luminescence, 24 h; normalized: DMSO 0%, positive control 100%;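 active = mean percent activation of the reporter above a cutoff set as the average over tested compounds plus their standard deviation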
Target sequence (P55055 whole entry, looked up, the tested form may be a part): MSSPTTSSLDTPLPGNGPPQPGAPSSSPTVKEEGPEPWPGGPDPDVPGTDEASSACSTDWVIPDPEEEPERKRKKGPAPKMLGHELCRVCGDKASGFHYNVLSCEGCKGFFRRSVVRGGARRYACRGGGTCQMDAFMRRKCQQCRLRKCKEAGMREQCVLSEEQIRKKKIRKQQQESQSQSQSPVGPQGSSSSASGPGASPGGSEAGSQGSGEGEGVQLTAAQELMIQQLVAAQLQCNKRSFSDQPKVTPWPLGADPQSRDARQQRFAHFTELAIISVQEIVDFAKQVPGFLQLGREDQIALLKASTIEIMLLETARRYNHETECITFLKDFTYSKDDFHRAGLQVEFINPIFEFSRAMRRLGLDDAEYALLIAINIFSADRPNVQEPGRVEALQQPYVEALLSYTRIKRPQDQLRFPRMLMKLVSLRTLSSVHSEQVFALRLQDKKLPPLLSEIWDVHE
hcDAF12 conf = confirmation of H. contortus DAF-12 agonists. shares compounds with hcDAF-12 act. hit rate 61% among 3,400. HEK293 hcDAF-12 lit1-tk-luc reporter, luminescence; % of Δ7-dafachronic acid response. activation, % at 6.8 µM;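 active = mean activation across triplicate tests above the threshold derived from the earlier primary screen, cut at about 5.5% in these data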
hgDAF12 ag = confirmation of H. glycines DAF-12 agonists. shares compounds with hgDAF-12 ag. hit rate 80% among 3,300. HEK293 GAL4-hgDAF12 luciferase reporter, agonist mode; percent of butyrate response. activation, % at 6.8 µM;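 active = mean activation over triplicate wells above the hit cutoff derived from the earlier primary screen, cut at about 11% in these data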
LXR ag 2 = LXR-beta agonism as DAF-12 counter-screen. shares compounds with hgDAF-12 ag. AID 743051. HEK293 Gal4-LXR luciferase reporter, 24 h. 3,300 tested, under 10 active. activation, % at 6.8 µM;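 active = mean activation of the triplicate above a set limit carried over from the primary screen, none filed active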
Numbers stand for hits.

What do the screens show for `COc1ccc(Cl)cc1NC(=O)COC(=O)CCc1cc(OC)c(OC)c(OC)c1`?
SMARCA2 act: inactive; hgDAF-12 ag: inactive; DAX1 inh-1: inactive; ssDAF12 agonist: inactive; DAX1 inh-2: inactive; hcDAF-12 act: inactive

What do the screens show for `O=C(Cn1cnc2ccccc2c1=O)Nc1ccc2c(c1)OCCO2`?
SMARCA2 act: 8.0; hgDAF-12 ag: 17; DAX1 inh-1: inactive; ssDAF12 agonist: inactive; DAX1 inh-2: inactive; hcDAF-12 act: inactive; SMARCA2 act conf: inactive; VP16 Luc act: 12; hgDAF12 ag: 14; LXR ag 2: inactive

How did CCN(CC(=O)Nc1c(F)cccc1F)C(=O)Cc1sc(C)nc1-c1ccc(F)cc1 do in these assays?
SMARCA2 act: inactive; hgDAF-12 ag: inactive; DAX1 inh-1: inactive; ssDAF12 agonist: inactive; DAX1 inh-2: inactive; hcDAF-12 act: inactive

How did COc1ccc(CNc2nc3ccccc3n2C)c(O)c1 do in these assays?
SMARCA2 act: 8.1; hgDAF-12 ag: 17.2; DAX1 inh-1: inactive; ssDAF12 agonist: inactive; DAX1 inh-2: 4.5; hcDAF-12 act: inactive; SMARCA2 act conf: 9.3; VP16 Luc act: 7.3; hgDAF12 ag: 20.6; LXR ag 2: inactive

How did O=C(Nc1ccc2ccccc2c1)c1ccccc1F do in these assays?
SMARCA2 act: inactive; hgDAF-12 ag: 19; DAX1 inh-1: inactive; ssDAF12 agonist: 1.6; DAX1 inh-2: inactive; hcDAF-12 act: 14; LXR ag: inactive; hcDAF12 conf: 9.3; hgDAF12 ag: 23; LXR ag 2: inactive

What do the screens show for `O=C(Nc1ccc2c(c1)CCC2)c1ccc(Cl)nc1`?
SMARCA2 act: inactive; hgDAF-12 ag: 19; DAX1 inh-1: 4.7; ssDAF12 agonist: 1.2; DAX1 inh-2: 3.8; hcDAF-12 act: 7.7; LXR ag: inactive; hcDAF12 conf: 9.3; hgDAF12 ag: 21; LXR ag 2: inactive

Results for Cc1cccnc1NC(=O)c1ccc(S(=O)(=O)NCc2ccco2)cc1 ?
SMARCA2 act: inactive; hgDAF-12 ag: inactive; DAX1 inh-1: inactive; ssDAF12 agonist: inactive; DAX1 inh-2: inactive; hcDAF-12 act: inactive

What do the screens show for `Nc1ncnc2c1C1(CCCCC1)Cc1ccccc1-2`?
SMARCA2 act: inactive; hgDAF-12 ag: inactive; DAX1 inh-1: inactive; ssDAF12 agonist: inactive; DAX1 inh-2: inactive; hcDAF-12 act: inactive

Results for CCOc1cccc(C2C(C(=O)c3ccco3)=C(O)C(=O)N2c2nnc(C)s2)c1 (stereo not given) ?
SMARCA2 act: inactive; hgDAF-12 ag: inactive; DAX1 inh-1: inactive; ssDAF12 agonist: inactive; DAX1 inh-2: inactive; hcDAF-12 act: inactive

Results for Cc1ccc2nc(-c3ccc(SCC(=O)Nc4ccc5c(c4)OCCO5)nc3)[nH]c2c1 ?
SMARCA2 act: 9.8; hgDAF-12 ag: 19.8; DAX1 inh-1: inactive; ssDAF12 agonist: inactive; DAX1 inh-2: inactive; hcDAF-12 act: inactive; SMARCA2 act conf: inactive; VP16 Luc act: 19.4; hgDAF12 ag: 20.6; LXR ag 2: inactive

What do the screens show for `Nc1ccc(C(=O)N/N=C/c2sc(N3CCOCC3)nc2-c2ccccc2)cc1`?
SMARCA2 act: inactive; hgDAF-12 ag: inactive; DAX1 inh-1: inactive; ssDAF12 agonist: inactive; DAX1 inh-2: inactive; hcDAF-12 act: inactive

What do the screens show for `CCOc1nc(-c2ccccc2)ccc1-c1noc(-c2cccs2)n1`?
SMARCA2 act: inactive; hgDAF-12 ag: inactive; DAX1 inh-1: inactive; ssDAF12 agonist: inactive; DAX1 inh-2: inactive; hcDAF-12 act: inactive

Results for c1ccc(N2CCN(c3cnc4ccccc4n3)CC2)cc1 ?
SMARCA2 act: inactive; hgDAF-12 ag: 15; DAX1 inh-1: inactive; ssDAF12 agonist: inactive; DAX1 inh-2: inactive; hcDAF-12 act: 7.0; LXR ag: inactive; hcDAF12 conf: inactive; hgDAF12 ag: 20; LXR ag 2: inactive

What do the screens show for `c1ccc(Nc2nc(-c3ccccc3)ns2)cc1`?
SMARCA2 act: inactive; hgDAF-12 ag: 22; DAX1 inh-1: inactive; ssDAF12 agonist: 2.0; DAX1 inh-2: inactive; hcDAF-12 act: 16; LXR ag: inactive; hcDAF12 conf: 9.5; hgDAF12 ag: 29; LXR ag 2: inactive

Results for Nc1nc(-c2cc(-c3ccccc3)no2)cs1 ?
SMARCA2 act: inactive; hgDAF-12 ag: 18; DAX1 inh-1: inactive; ssDAF12 agonist: inactive; DAX1 inh-2: inactive; hcDAF-12 act: 7.9; LXR ag: inactive; hcDAF12 conf: inactive; hgDAF12 ag: 21; LXR ag 2: inactive

Results for CC(=O)Nc1ccc(Sc2ccccc2C(=O)O)c(C(=O)O)c1 ?
SMARCA2 act: inactive; hgDAF-12 ag: inactive; DAX1 inh-1: inactive; ssDAF12 agonist: inactive; DAX1 inh-2: inactive; hcDAF-12 act: inactive

Results for CCOC(=O)c1cn(CC2CC2)c2cc(F)c(F)cc2c1=O ?
SMARCA2 act: inactive; hgDAF-12 ag: inactive; DAX1 inh-1: inactive; ssDAF12 agonist: inactive; DAX1 inh-2: inactive; hcDAF-12 act: inactive

How did Cc1ccc(NC(=O)c2cccc3cccnc23)cc1 do in these assays?
SMARCA2 act: 8.2; hgDAF-12 ag: 16.7; DAX1 inh-1: inactive; ssDAF12 agonist: 2.7; DAX1 inh-2: inactive; hcDAF-12 act: 8.8; SMARCA2 act conf: 19.8; VP16 Luc act: 9.1; LXR ag: inactive; hcDAF12 conf: 10.2; hgDAF12 ag: 18.6; LXR ag 2: inactive

How did Cc1cc(O)c(NC(=O)c2cccc([N+](=O)[O-])c2)cc1C do in these assays?
SMARCA2 act: inactive; hgDAF-12 ag: 17; DAX1 inh-1: inactive; ssDAF12 agonist: 2.5; DAX1 inh-2: inactive; hcDAF-12 act: 7.0; LXR ag: inactive; hcDAF12 conf: 9.2; hgDAF12 ag: 11; LXR ag 2: inactive

Results for COc1ccc2oc(=Nc3cccc(F)c3)c(C(N)=O)cc2c1 ?
SMARCA2 act: inactive; hgDAF-12 ag: inactive; DAX1 inh-1: inactive; ssDAF12 agonist: inactive; DAX1 inh-2: inactive; hcDAF-12 act: inactive
